Compound activity from PubChem.
MBNL1-CUG inh: blocks human MBNL1 binding to CUG repeat RNA; Q9NR56; TR-FRET MBNL1-His/biotin-(CUG)12 binding, 665/545 ratio; Potency, µM (doses to about 57.5 µM), without a hit: at the top dose activity change, negative = inhibition, usual class: inhibitors; 280,000 compounds, 0.036% hits; active = well fitted inhibition curve with a large enough effect in the signal ratio, with a control signal flat, not every such curve was filed as active; inconclusive = small, poorly fitted or top-dose-only effect, or effect the other way, or a change in a side signal; inactive = no such curve, though single readings can be large or run the other way; the % refers to the signal ratio; note: % is set by controls: 0 for no effect and ±100 for the full control effect
Target sequence (Q9NR56 whole entry, looked up): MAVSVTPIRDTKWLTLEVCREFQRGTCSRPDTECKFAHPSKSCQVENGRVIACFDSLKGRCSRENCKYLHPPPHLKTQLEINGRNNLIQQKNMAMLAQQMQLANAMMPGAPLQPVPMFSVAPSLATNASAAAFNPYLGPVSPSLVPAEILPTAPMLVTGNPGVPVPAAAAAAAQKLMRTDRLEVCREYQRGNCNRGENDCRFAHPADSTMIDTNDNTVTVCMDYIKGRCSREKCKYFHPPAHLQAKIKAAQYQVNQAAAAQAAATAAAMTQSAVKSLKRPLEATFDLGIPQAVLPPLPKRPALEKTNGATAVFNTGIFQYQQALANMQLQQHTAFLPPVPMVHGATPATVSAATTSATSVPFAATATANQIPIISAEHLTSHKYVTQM
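MBNL1-His + Biotin-(CUG)12, cpd titration 92 nM–58 uM; Tb anti-His Ab 0.055 ng/ul, SA-XL665 5 nM (final); 60 min RT; ratiometric 665/545 nm, Ex 340 nm; normalized to buffer and full-complex controls.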
BCR signal inh: inhibitors of chronic active B-cell receptor signaling; ABC-DLBCL IkBa-CBG/CBR reporter, luminescence ratio, 4 h; Potency, µM (top dose mostly 46.1 µM), for the others: at the top dose activity change, negative = inhibition, usual class: inhibitors; 340,000 compounds, 0.05% hits; AID 493014; active = well fitted inhibition curve with a large enough effect in the signal ratio, with a control signal flat, not every such curve was filed as active; inconclusive = small, poorly fitted or top-dose-only effect, or effect the other way, or a change in a side signal; the % refers to the signal ratio;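 note: plate controls were basal doxycycline-induced cells for no effect and cells given 10 µM MG132 for full effect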
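Cell line TMD8 (human ABC DLBCL), stably expressing tet-inducible CBG68-IkBa fusion and CBR; IMDM/0.5% FBS; cpd up to 46 uM; dox induction, 4 h, 37C/5% CO2; dual luminescence; green/red ratio; MG132 control.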
gsp agonist: activates gsp, the McCune-Albright syndrome mutation; gsp mutant cells, cAMP HTRF, 30 min; Potency, µM (top dose mostly 76.9 µM), inactives show at the top dose activation (cAMP increase), actives largely listed as activators; 340,000 compounds, 0.13% hits; active = well fitted activation curve with a large enough effect; inconclusive = small, poorly fitted or top-dose-only effect, or another doubt; inactive = no such curve, though single readings can be large or run the other way; cell line not stated here;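 note: phosphodiesterase inhibitor Ro 20-1724 added with compounds to block cAMP breakdown; nearly all actives have a fitted effect of over 60% in size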
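Cells stably selected in G418 were plated at 2000/well, grown 16-24 hr, then given compounds in DMSO with the PDE inhibitor […] (300 uM solution added) for 30 min at 37C; cAMP was read by HTRF.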
gsp antag: antagonists of gsp mutant (McCune-Albright syndrome) | Potency, µM (series often up to 76.9 µM), without a hit: at the highest dose activity change, negative = inhibition, most hits filed as inhibitors | AID 624288 | 340,000 compounds, 0.4% hits | gsp-mutant cells, cAMP HTRF, 30 min; calls by dose curve; cell line not stated here;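 note: intracellular cAMP measured with PDE inhibitor Ro 20-1724 present during compound exposure; % is set by controls: 0 for no effect and ±100 for the full control effect; nearly all actives have a fitted effect of over 65% in size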
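HTRF cAMP measurement after 30 min RT detection following 30 min, 37C compound treatment alongside […] (added as 300 uM solution) in G418-selected cells seeded at 2000/well and grown 16–24 h.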
S-ASM inh: human S-ASM enzyme inhibition; P17405; placental ASM, HMU-PC fluorogenic substrate, 60 min; Potency, µM (top dose mostly 57.5 µM), without a hit: at the highest dose activity change, negative = inhibition, actives largely listed as inhibitors; 340,000 compounds, 0.006% hits; active = well fitted inhibition curve with a large enough effect; inconclusive = small, poorly fitted or top-dose-only effect; inactive = no such curve, though single readings can be large or run the other way
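Steps: dispense placental human ASM, pin compound, wait 10 min at room temperature, add HMU-PC0 substrate at 9 uM final, incubate 60 min at 37 °C, add stop solution raising pH to 10, read fluorescence.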
An asterisk follows results filed as active; i = inactive; u = inconclusive; x = no result shown; [ ] = dose if it differs, or a comment. Most compounds without a hit are left out; they make up all but 0.62% or so of the library. Potency is the fitted concentration of half-maximal effect.

SMILES | MBNL1-CUG inh | BCR signal inh | gsp agonist | gsp antag | S-ASM inh
COc1cc(C(=O)Nc2ccc(C)cn2)ccc1OCC(=O)N1CCOCC1 | x | u | 29% | -4% | -2%
C/C(=N/NC(N)=S)c1cc2ccc(O)cc2oc1=O | x | u | -34% | 1% | i
C[C@@H]1CN([C@@H](C)CO)C(=O)CCCn2nncc2CO[C@@H]1CN(C)C(=O)c1ccc(N2CCN(C)CC2)cc1 | x | x | 10µM* | x | x
CCOC(=O)c1sc2nc(C)nc(N3CCN(S(=O)(=O)c4ccccc4)CC3)c2c1C | x | 0% | 21%[15.4 µM] | u | -2%
O=C(Nc1ccc(Cl)cc1)c1cc2c(cc1O)[nH]c1ccccc12 | -1% | 17% | -6%[15.4 µM] | 35µM* | 424%
Cn1nc(C(=O)NNC(=O)c2cccc(Cl)c2)ccc1=O | x | u | 11% | 4% | 2%
COc1ccc(-c2nc(NC(=O)c3ccc(OCC(=O)N4CCOCC4)c(OC)c3)sc2C)cc1 | x | 4% | -16% | 35µM* | -29%
COC(=O)[C@H](CC(C)C)NC(=O)c1cc2c(cn1)[nH]c1ccccc12 | -3% | u | u | 7.9µM* | -3%
O=C(c1ccccc1)N1CCN(c2ncnc3c2cnn3-c2ccccc2)CC1 | -4% | 14% | -15% | u | -9%
COC(=O)[C@H](CC(C)C)N(Cc1ccccc1)S(=O)(=O)N(Cc1ccccc1)[C@@H](CC(C)C)C(=O)OC | x | 2% | x | -10% | 1%
CC1(C)CC[C@]2(C(=O)O)CC[C@]3(C)C(=CC[C@@H]4[C@@]5(C)CC[C@H](O[C@@H]6O[C@H](C(=O)O)[C@@H](O)[C@H](O[C@@H]7OC[C@H](O)[C@H](O)[C@H]7O)[C@H]6O)C(C)(C)[C@@H]5CC[C@]43C)[C@@H]2C1 | x | u | x | 45µM* | 1%
CCOC(=O)C1CCCN(C(=O)c2ccc3c(c2)N(C)C(=O)/C(=C/c2ccccc2Cl)S3)C1 (stereo not given) | 1% | u | -19% | 11µM* | -2%
COc1ccccc1C(=O)NC(=O)COC(=O)c1cnc(C)cn1 | x | -1% | -21% | 0% | -5%
CCO[C@H]1OC(C(=O)N2CCN(Cc3ccc4c(c3)OCO4)CC2)=C[C@@H](C(C)(C)C)[C@@H]1CCCO | -9% | 12% | x | 7.9µM* | 6%
COc1ccccc1S(=O)(=O)Nc1cccc(S(=O)(=O)N2CCCC2)c1 | x | 6% | 10% | 1% | 3%
COc1ccc(-n2ccnc2SCC(=O)NC2CCCC2)cc1 | x | 3% | 12% | 16% | -3%
O=C(NCCc1ccccc1)c1ccc2c(=O)[nH]c3c(C(=O)NCC4CCCO4)sc(=S)n3c2c1 (stereo not given) | 2% | 13% | -9%[15.4 µM] | u | -6%
O=C(CSc1ncnc2ccccc12)Nc1cccc(S(=O)(=O)N2CCCC2)c1 | 3% | u | u | 9% | u
COc1ccc2nc(C)cc(SCC(NC(C)=O)C(=O)OC(C)C)c2c1 (stereo not given) | x | 2% | u | -5% | 3%
S=c1sscc1-c1ccccc1 | x | x | 23% | -16% | -3%
CCN1C(=O)[C@H]2[C@@H](c3ccc(C)cc3)N[C@]3(CCCN(Cc4ccccc4)C3=O)[C@H]2C1=O | x | x | -23% | x | x
COc1cc(-c2cc3nc4ccccc4n3c(N)c2C#N)cc(OC)c1OC | 18% | 4% | 28µM* | 13% | i
FC(F)Sc1ccc(NC(=S)NC(c2ccccc2)c2ccccc2)cc1 | -3% | u | -19% | -9% | -2%
COc1ccccc1NC(=O)CCCc1nnc2n(C)c(=O)c3sccc3n12 | -2% | -15% | 13µM* | 11% | -4%
Cc1ccc(C(C)C)c(OCC(=O)NCC(c2cccs2)N2CCOCC2)c1 (stereo not given) | x | 4% | -23%[15.4 µM] | 35µM* | 0%
CCCn1c(CN2CCN(C(=O)OCC)CC2)nc2cc(NC(=O)CC)ccc21 | -5% | u | -10%[15.4 µM] | 22% | 3%
COc1ccc2c(c1)[nH]c1c(N3CCSCC3)ncnc12 | -6% | u | -9%[15.4 µM] | 28µM* | -3%
O=C(NCCc1ccccc1)c1nc2c(nnn2Cc2ccccc2Cl)c(=O)[nH]1 | -8% | -3% | 14% | 40µM* | -14%
CC(C)c1ccc(NC(=O)c2ccc3c(c2)C(=O)N(Cc2cccnc2)C3=O)cc1 | 26% | -1% | u | 35µM* | -19%
O=C(NC1CC1)c1cccc(Nc2ccc(-c3ccc4c(c3)OCCO4)nn2)c1 | 26% | u | -18% | 32µM* | -6%
